RTF Ca sens act – cardiac RTF calcium sensitivity activators, primary screen, biochemical, IANBD-TnC fluorescence, EC20 calcium; IANBD-labeled TnC RTF fluorescence at EC20 calcium; 0% EC20 calcium, 100% full calcium; activation, % at 7.2 µM; Troponin I, cardiac muscle (Homo sapiens) + Troponin T, cardiac muscle (Homo sapiens) + …; 340,000 compounds, 0.24% hits;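 active = activation above the mean over all tested compounds plus 3 SD, cut at about 30% in these data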;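 note: rise in fluorescence read as greater calcium sensitivity of cardiac thin filaments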
Keap1-Nrf2 PPI – Keap1-Nrf2 protein-protein interaction inhibitors, primary screen, biochemical, fluorescence polarization, single point. AID 504523, 2011. 340,000 compounds, 0.15% hits. Kelch-like ECH-associated protein 1 (Homo sapiens), Q14145. inhibition, % at 9.4 µM. Keap1 Kelch-Nrf2 peptide fluorescence polarization, 1536-well; in the data active = inhibition above about 12%;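 note: human Keap1 Kelch domain with fluorescein labeled Nrf2 9mer peptide probe; 0% = neutral control wells and 100% = peptide positive control; higher means more block of Keap1 binding to Nrf2 peptide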
LANA DNA inh – inhibitors of KSHV C-LANA binding to DNA, primary screen, biochemical, fluorescence polarization, FAM-LBS DNA, MBP-C-LANA, single point | inhibition, % at 9 µM | 340,000 compounds, 0.078% hits | AID 504423, 2011;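 active = highest replicate inhibition at or above 60% at 9 µM, even if other replicates fall short; inactive = all replicates below 60% inhibition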;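 note: 0% = neutral control wells and 100% = 4 µM acridine orange control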
LANA-H2A inh – blockers of LANA interaction with H2A/H2B – biochemical, FP readout, HTS, primary screen; Protein LANA1 (Human herpesvirus 8 type P (isolate GK18)), Q9QR71; cell-free LANA-H2A/H2B peptide, fluorescence polarization; inhibition, % (no concentration beside the values); 320,000 compounds, 0.6% hits; AID 2629, 2010; in the data active = inhibition mostly above about 10%, no sharp cut-off; inactive = mostly below about 6.7%
Target sequence (Q9QR71 whole entry, looked up): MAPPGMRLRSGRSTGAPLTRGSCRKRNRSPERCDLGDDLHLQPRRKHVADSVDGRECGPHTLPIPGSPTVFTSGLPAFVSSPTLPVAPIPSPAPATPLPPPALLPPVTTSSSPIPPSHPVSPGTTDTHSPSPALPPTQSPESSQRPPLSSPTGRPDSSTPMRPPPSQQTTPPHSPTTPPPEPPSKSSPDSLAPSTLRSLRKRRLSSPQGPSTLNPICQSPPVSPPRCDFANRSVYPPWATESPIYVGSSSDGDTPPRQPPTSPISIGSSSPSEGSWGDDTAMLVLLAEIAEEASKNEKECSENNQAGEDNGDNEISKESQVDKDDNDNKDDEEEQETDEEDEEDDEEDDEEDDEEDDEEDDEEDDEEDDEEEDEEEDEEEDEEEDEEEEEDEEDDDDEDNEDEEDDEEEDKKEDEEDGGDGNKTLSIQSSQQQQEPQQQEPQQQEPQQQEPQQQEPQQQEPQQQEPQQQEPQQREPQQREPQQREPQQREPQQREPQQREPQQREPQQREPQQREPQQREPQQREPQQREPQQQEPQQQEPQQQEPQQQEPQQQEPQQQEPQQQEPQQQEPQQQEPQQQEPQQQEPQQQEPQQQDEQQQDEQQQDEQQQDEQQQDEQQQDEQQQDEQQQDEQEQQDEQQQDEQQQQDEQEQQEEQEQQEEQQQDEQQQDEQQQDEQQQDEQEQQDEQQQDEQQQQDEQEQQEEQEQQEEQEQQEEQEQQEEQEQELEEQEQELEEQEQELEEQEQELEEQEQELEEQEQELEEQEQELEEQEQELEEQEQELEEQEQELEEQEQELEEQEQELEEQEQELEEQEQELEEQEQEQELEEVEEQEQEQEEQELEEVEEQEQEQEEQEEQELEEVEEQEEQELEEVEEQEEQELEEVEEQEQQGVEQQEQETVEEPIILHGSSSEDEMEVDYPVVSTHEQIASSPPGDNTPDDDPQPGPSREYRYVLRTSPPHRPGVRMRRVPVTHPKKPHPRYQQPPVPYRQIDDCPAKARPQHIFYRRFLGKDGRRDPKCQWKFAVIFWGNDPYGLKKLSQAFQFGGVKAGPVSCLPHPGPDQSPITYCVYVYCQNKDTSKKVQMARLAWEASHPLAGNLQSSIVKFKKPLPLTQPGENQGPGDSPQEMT
RTF Ca sens inh – cardiac RTF calcium sensitivity inhibitors, primary screen, biochemical, IANBD-TnC fluorescence, EC70 calcium; inhibition, % at 7.15 µM; 340,000 compounds, 0.12% hits; IANBD-labeled cardiac RTF, Ca2+ fluorescence; Troponin I, cardiac muscle (Homo sapiens) + Troponin T, cardiac muscle (Homo sapiens) + …;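 active = inhibition above the mean inhibition of all tested compounds plus 3 SD, cut at about 17% in these data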;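 note: assay run at fixed EC70 calcium of 1.6 mM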
* hit, by the source's call; ! = not confirmed by another sample. In the library only some 0.98% were active in any assay of this set; here they are far more common.

How did COC(=O)c1sccc1NC(=O)Nc1ccccc1F do in these assays?
RTF Ca sens act: -4; Keap1-Nrf2 PPI: 1; LANA DNA inh: -1; LANA-H2A inh: 12*; RTF Ca sens inh: -8

Results for O=c1[nH]c(Cc2ccccc2)nc2c1oc1ccccc12 ?
RTF Ca sens act: -1; Keap1-Nrf2 PPI: 0; LANA DNA inh: 0; LANA-H2A inh: 8.2*; RTF Ca sens inh: -1

How did O=C(CNc1ccc(F)cc1Cl)Nc1cccc(S(=O)(=O)N2CCCCC2)c1 do in these assays?
RTF Ca sens act: 0; Keap1-Nrf2 PPI: -1; LANA DNA inh: -1; LANA-H2A inh: -1; RTF Ca sens inh: -1

What do the screens show for `COc1ccccc1-c1nnc(SCC(=O)Nc2oc(C)c3c(C)n[nH]c(=O)c23)n1C`?
RTF Ca sens act: 9; Keap1-Nrf2 PPI: -5; LANA DNA inh: -1; LANA-H2A inh: -7; RTF Ca sens inh: -2

Results for COc1cccc(/C=C/C(=O)NCc2cn3cc(Cl)ccc3n2)c1 ?
RTF Ca sens act: -4; Keap1-Nrf2 PPI: 3; LANA DNA inh: 77*; LANA-H2A inh: -2; RTF Ca sens inh: -5

What do the screens show for `O=C1S/C(=C/c2ccccc2)C(=O)N1CC(O)Cn1c2ccccc2c2ccccc21` (stereo not given)?
RTF Ca sens act: 12; Keap1-Nrf2 PPI: 1; LANA DNA inh: 1; LANA-H2A inh: 1; RTF Ca sens inh: -1

How did NC(=O)COc1ccc(C2c3c(oc4ccccc4c3=O)C(=O)N2CC2CCCO2)cc1 (stereo not given) do in these assays?
RTF Ca sens act: -7; Keap1-Nrf2 PPI: -2; LANA DNA inh: -2; LANA-H2A inh: 197*; RTF Ca sens inh: -3

What do the screens show for `C[C@]12c3[nH]c4ccccc4c3CCN1C(=O)C(CC(=O)NCc1ccco1)C[C@@H]2C(=O)N1CCOCC1` (stereo not given in full)?
RTF Ca sens act: -5; Keap1-Nrf2 PPI: 0; LANA DNA inh: 0; LANA-H2A inh: 94*; RTF Ca sens inh: 0

Results for O=C(NNC(=O)C1CCCN(c2ncccn2)C1)c1ccncc1 (stereo not given) ?
RTF Ca sens act: -9; Keap1-Nrf2 PPI: -3; LANA DNA inh: 1; LANA-H2A inh: 12*; RTF Ca sens inh: 4

How did COc1ccc(/C=C2\Oc3cc(OCC(=O)N4CCC[C@H]4C(=O)O)ccc3C2=O)c(OC)c1 do in these assays?
RTF Ca sens act: 30*; Keap1-Nrf2 PPI: -44; LANA DNA inh: -11; LANA-H2A inh: -9; RTF Ca sens inh: -44

How did CCCN1C(=O)/C(=C/c2ccc(N3CCCC3)c(C)c2)NC1=S do in these assays?
RTF Ca sens act: 68*; Keap1-Nrf2 PPI: -24; LANA DNA inh: -2; LANA-H2A inh: -22; RTF Ca sens inh: -196

Results for O=C(C[n+]1ccc(/C=N/O)cc1)NC1CCCCC1 ?
RTF Ca sens act: 2; Keap1-Nrf2 PPI: 0; LANA DNA inh: 0; LANA-H2A inh: 17*; RTF Ca sens inh: 5

What do the screens show for `CC1(C)C2CCC1(C)C(OCC[N+](C)(C)CC(=O)OC1CCCCC1)C2` (stereo not given)?
RTF Ca sens act: 4; Keap1-Nrf2 PPI: 2; LANA DNA inh: 0; LANA-H2A inh: 27*; RTF Ca sens inh: -20

How did O=C(OCCSCCOC(=O)C1CC=CCC1)C1CC=CCC1 (stereo not given) do in these assays?
RTF Ca sens act: -4; Keap1-Nrf2 PPI: 0; LANA DNA inh: -2; RTF Ca sens inh: -4

Results for O=C(CSC1=NCCS1)NC(NC(=O)CSC1=NCCS1)c1ccccc1 ?
RTF Ca sens act: -2; Keap1-Nrf2 PPI: -4; LANA DNA inh: 0; LANA-H2A inh: 16*; RTF Ca sens inh: 3

How did CCOc1cc(/C=C2\CCCc3c2nc2ccccc2c3C(=O)O)ccc1OC do in these assays?
RTF Ca sens act: 9; Keap1-Nrf2 PPI: 2; LANA DNA inh: 3; LANA-H2A inh: 85*; RTF Ca sens inh: -25

How did CC(C)COc1ccc(/C=C2/Sc3ccccc3C2=O)cc1 do in these assays?
RTF Ca sens act: -1; Keap1-Nrf2 PPI: 5; LANA DNA inh: 5; LANA-H2A inh: 0; RTF Ca sens inh: -12

What do the screens show for `COc1ccc(/C=C2\SC(=Nc3ccccc3)NC2=O)cc1`?
LANA-H2A inh: 5

Screening results from PubChem.
